Measurements published in PubChem BioAssay AID720664 (National Center for Advancing Translational Sciences (NCATS), 2013).
Inconclusive results are not listed. The source made the active and inactive calls. The call rests on the fitted dose curve; in most records, active means well fitted inhibition curve with a large enough effect; inconclusive means small, poorly fitted or top-dose-only effect; inactive means flat fitted curve, though single readings scatter.

The molecules below were run against Galactokinase (Homo sapiens) (UniProt P51570) (assay: qHTS for Inhibitors of Human Galactokinase (GALK): SAR round 3). Settings: ADP detection luminescence, 1 h; series mostly up to 57.5 µM; activity change, negative = inhibition: at the top concentration.
Galactokinase (Homo sapiens), sequence (P51570 whole entry, looked up): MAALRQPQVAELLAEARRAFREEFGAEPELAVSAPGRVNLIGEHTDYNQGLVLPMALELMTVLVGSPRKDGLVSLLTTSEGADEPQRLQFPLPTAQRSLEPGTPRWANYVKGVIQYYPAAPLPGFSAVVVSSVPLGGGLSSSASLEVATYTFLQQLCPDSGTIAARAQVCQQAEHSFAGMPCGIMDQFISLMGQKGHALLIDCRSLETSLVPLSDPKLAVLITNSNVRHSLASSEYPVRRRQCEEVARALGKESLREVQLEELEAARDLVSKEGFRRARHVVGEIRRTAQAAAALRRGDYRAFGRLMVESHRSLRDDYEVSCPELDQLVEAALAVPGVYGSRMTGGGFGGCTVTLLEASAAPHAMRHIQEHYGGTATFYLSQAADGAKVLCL
Description: Inherited deficiency of galactose-1-phosphate uridyltransferase (GALT) can result in a potentially lethal disorder called Classic Galactosemia (OMIM 230400). Several lines of evidence indicate that an elevated level of galactose-1-phosphate (gal-1-p), the product of galactokinase (GALK), is a major, if not sole, pathogenic mechanism in patients with classic galactosemia. Therefore, finding inhibitors of GALK is a potential novel therapy for this inherent metabolic disease and is the long term goal of this project. Active compounds observed in the qHTS GALK assay (AID: 1868) were cherry picked and re-screened for validation. GALK (provided by Kent Lai) was assayed using ATP and D-(+)-Galactose (Sigma-Aldrich cat# G0750) as substrates. Promega ADP-Glo technology was used to detect the ADP product formed after the kinase reaction. Kinase reactions with and without GALK were used as negative and positive controls together with Protein Tyrosine Phosphatase CD45 inhibitor (EMD Bioscience cat# 540215) which is shown to inhibit GALK activity. Decrease in activity corresponds to inhibition of the enzyme, the desired outcome for this assay. NIH Molecular Libraries Probe Production Network [MLPCN] NIH Chemical Genomics Center [NCGC] Grant: MH085689-01 PI Name: Kent Lai, University of Utah
Three uL/well of ATP-buffer solution (35 uM ATP, 20mM HEPES pH8.0, 5 mM MgCl2, 60 mM NaCl, 1 mM DTT, 0.01% BSA final concentration) was dispensed into 1536-well, assay plates (Greiner, solid white medium-binding plates) with Aurora Discovery BioRAPTR Flying Reagent Dispenser (FRD; Beckton-Dickenson). Compound and control solution (23 nL) was transferred to the assay plate using the Kalypsys 1536-pin tool apparatus. One uL/well GALK-galactose solution (5 nM GALK, 100 uM galactose, 20 mM HEPES pH8.0, 5 mM MgCl2, 60 mM NaCl, 1 mM DTT, 0.01% BSA final concentration) was then added using the FRD yielding a total kinase reaction volume of 4 uL/ well. After 1 hour of room temperature incubation, 4 uL Kinase-Glo Plus reagent was added for a final assay volume of 8 uL/well. Luminescence was detected with the ViewLux plate reader (Perkin Elmer, Waltham, MA) after 2 min incubation using a 1 sec exposure time and 2x binning.

Row | SMILES | Potency | activity change, negative = inhibition
1 | Cn1cc(Cl)c(C2N=C(Nc3nc4ccccc4o3)NC3=C2C(=O)CCC3)n1 (centres undefined) | 12.2 µM (active) | –
2 | CC(=O)Nc1ncc(S(=O)(=O)N2CCOCC2)s1 | – | -1.9% (inactive)
3 | CC1=C(C(=O)Nc2nccs2)C(c2ccccc2Br)N=C(Nc2nc3ccccc3o2)N1 (centres undefined) | – | -26.6% (inactive)
4 | Cc1cccc2nc(NC3=NC(c4[nH]ncc4Cl)C4=C(CCCC4=O)N3)oc12 (centres undefined) | – | -0.192% (inactive)
5 | Cn1cc(Br)c(C2N=C(Nc3nc4ccccc4o3)NC3=C2C(=O)CCC3)n1 (centres undefined) | 9.68 µM (active) | –
6 | Cc1ccc2nc(NC3=NC(c4[nH]ncc4Cl)C4=C(CCCC4=O)N3)oc2c1 (centres undefined) | – | 13.9% (inactive)
7 | O=C1CCCC2=C1C(c1[nH]ncc1Cl)N=C(Nc1nc3ccc(F)cc3o1)N2 (centres undefined) | – | 0.665% (inactive)
8 | CC1=C(C(=O)Nc2nncs2)C(c2nn(C)cc2Cl)N=C(Nc2nc3ccccc3o2)N1 (centres undefined) | 17.2 µM (active) | –
9 | CCCc1ccc(NC(=O)c2ccc3c(c2)NC(=O)CS3)cc1 | – | 3.14% (inactive)
